Source: PubChem BioAssay
Calls of active or inactive are those of the source.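 Rule for the calls, unless noted: active = inhibition at or above 50% at 10 µM; inactive = inhibition below 50%.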

Tests used:
[1] = inhibitors of TNFa-induced NFkB p65 translocation, primary screen, imaging, HUVEC, MLSMR starter and 10KST1 sets (AID 438;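 active = inhibition above 20% together with a positive visual image hit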;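 note: compound added about 3h40 before a 20 min TNFalpha stimulation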;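 for inhibition: signal is the nuclear over cytoplasmic p65 intensity ratio per well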); details: HUVEC TNFa-induced p65 nuclear translocation; cell count: measured here: nuclei count (cytotoxicity indicator), at 2.08 µM; inhibition: at 2 µM, stronger effect = higher value, 0% TNFa-plus-vehicle, 100% no-TNFa wells
[2] = reduction of polyQ htt aggregates in cells – imaging, exon1htt(103Q)mCFP cells, high-content imaging, primary screen (AID 483;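 active = visual image review flags a hit and inhibition of aggregation exceeds 20%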;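 note: compound exposure lasted 3 days before fixation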;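 for nuclei count: percent of the per-plate median nuclei count of sample wells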); details: exon1htt(103Q)mCFP cell line, aggregate imaging, at 2 µM; inhibition of aggregation: stronger effect = higher value; nuclei count: measured here: cell count, toxicity
[3] = endothelial E-selectin expression blockers – imaging, HUVEC, immunofluorescence, MLSMR starter and 10KST1 sets, primary screen (AID 487;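 active = visually confirmed hit in the image check and inhibition above 20%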;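 for inhibition: signal is fraction of cell area covered by stained E-selectin grains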;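 for nuclei count: 100% = median nuclei count of all wells on the same plate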); details: HUVEC TNFalpha-induced E-selectin immunofluorescence imaging, at 2 µM; inhibition: stronger effect = higher value; nuclei count: measured here: cell number, toxicity
[4] = target: Voltage-gated potassium channel subunit beta-2 (Rattus norvegicus) (UniProt P62483); test: inhibitors of rat Kvbeta2 reductase activity – biochemical, NADPH fluorescence, primary screen (AID 622;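 active = fluorescence slope higher than the sample average by over 3 SD, cut at about -0.22 in these data, passing the limit was not always enough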;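 note: slope of raw intensity against log time taken from 70 to 1610 s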); details: recombinant KvBeta, 4-cyanobenzaldehyde reduction, at 10 µM, stronger effect = higher value
[5] = target: Voltage-gated potassium channel subunit beta-2 (Rattus norvegicus) (UniProt P62483); test: enhancers of rat Kvbeta2 NADPH turnover – biochemical, NADPH fluorescence, primary screen (AID 623;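 active = NADPH fluorescence slope more negative than the mean of all samples by about 3 SD, 99.7% confidence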;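 note: fluorescence intensity change per second fitted from 20 to 320 s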); details: Recombinant KvBeta, NADPH fluorescence decrease slope, 10 min; at 10 µM; stronger effect = lower value
[6] = target: Alpha-2C adrenergic receptor (Homo sapiens) (UniProt P18825); test: compounds altering alpha2C-coupled GIRK flux – cell-based, HEK293 alpha2C/GIRK1/2, thallium flux, primary screen (AID 624;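 active = fluorescence slope after compound addition differing from the mean of all screened samples at 99.7% confidence, in either direction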;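 note: slope of fluorescence ratio to pre-addition baseline per second over 15 to 24 s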); details: thallium flux BTC fluorescence, at 10 µM, actives lie on both sides
[7] = blockers of RIG-like receptor reporter activation – cell-based, Sendai virus stimulus, luciferase, 10K MLSCN set, TLR/RLR signaling modifier project, primary screen (AID 602276); details: HEK293 RL24 IRF3 luciferase reporter, at 10 µM, stronger effect = higher value;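 note: firefly luciferase from ISG56 promoter only with Renilla not read in this screen; 0% = Sendai virus plus DMSO and 100% = medium plus DMSO without virus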
[8] = TLR3 IRF3 reporter activation blockers – cell-based, poly I:C stimulus, luciferase, 10K MLSCN set, primary screen (AID 602277;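 active = inhibition of the reporter signal at or above 50%; inactive = inhibition below 50%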); details: HEK293-TLR3 RL24 IRF3 luciferase reporter, at 10 µM, stronger effect = higher value

Alpha-2C adrenergic receptor (Homo sapiens), sequence (P18825 whole entry, looked up): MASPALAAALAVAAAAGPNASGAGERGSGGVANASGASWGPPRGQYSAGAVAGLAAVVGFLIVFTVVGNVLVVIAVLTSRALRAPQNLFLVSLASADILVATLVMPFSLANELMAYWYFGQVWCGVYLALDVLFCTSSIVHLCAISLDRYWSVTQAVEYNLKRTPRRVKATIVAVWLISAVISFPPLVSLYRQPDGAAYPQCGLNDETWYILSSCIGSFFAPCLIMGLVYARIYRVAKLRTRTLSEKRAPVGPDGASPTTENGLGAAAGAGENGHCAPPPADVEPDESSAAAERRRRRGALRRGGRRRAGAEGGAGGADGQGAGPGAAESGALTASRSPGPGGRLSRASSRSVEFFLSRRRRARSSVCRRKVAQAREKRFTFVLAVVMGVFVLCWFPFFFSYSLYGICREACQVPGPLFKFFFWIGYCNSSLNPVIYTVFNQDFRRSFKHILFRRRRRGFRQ
Voltage-gated potassium channel subunit beta-2 (Rattus norvegicus), sequence (P62483 whole entry, looked up): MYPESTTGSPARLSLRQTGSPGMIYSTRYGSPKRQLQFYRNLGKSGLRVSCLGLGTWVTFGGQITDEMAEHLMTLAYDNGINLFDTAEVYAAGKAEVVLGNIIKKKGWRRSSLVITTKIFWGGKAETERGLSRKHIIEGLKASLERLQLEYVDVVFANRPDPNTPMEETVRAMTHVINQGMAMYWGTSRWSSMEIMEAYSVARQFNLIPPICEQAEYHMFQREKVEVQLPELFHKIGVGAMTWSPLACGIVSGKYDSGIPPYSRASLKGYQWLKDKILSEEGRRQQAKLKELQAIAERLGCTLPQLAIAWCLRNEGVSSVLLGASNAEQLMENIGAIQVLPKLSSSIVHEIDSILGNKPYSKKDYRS

| Compound | cell count [1] | inhibition [1] | inhibition of aggregation [2] | nuclei count [2] [%] | inhibition [3] | nuclei count [3] [%] | fluorescence slope [4] | NADPH fluorescence slope [5] | slope [6] | inhibition [7] | inhibition [8] |
| --- | --- | --- | --- | --- | --- | --- | --- | --- | --- | --- | --- |
| CC(=O)NCc1ccc(C(=O)CSc2nnc(-c3ccncc3)n2Cc2ccccc2)o1 | 461 | -1.1% (inactive) | 16.2% (inactive) | 96 | -25.7% (inactive) | 127 | -0.59 (inactive) | -5.8e-05 (inactive) | 0.00604 (inactive) | 12.6% (inactive) | 20.5% (inactive) |
| CCc1nnc(NC(=O)CSc2nnc(-c3ccoc3C)n2CC(C)C)s1 | 714 | 3.2% (inactive) | -3.8% (inactive) | 110 | 15.4% (inactive) | 91 | -0.367 (inactive) | 4.9e-06 (inactive) | 0.0051 (inactive) | 16.7% (inactive) | 15.3% (inactive) |
| CCCCOc1ccc(-c2nnn(C(C)(C)C(=O)OC)n2)cc1 | 602 | -6.3% (inactive) | 7% (inactive) | 67.8 | 1.6% (inactive) | 102 | -0.502 (inactive) | -0.00029 (active) | 0.0068 (inactive) | -33.8% (inactive) | -125% (inactive) |
| Cc1cc(C)nc(N2CCC(C(=O)Nc3ccc4c(c3)CCC4)CC2)n1 | 338 | 6.3% (inactive) | 17.6% (inactive) | 92 | -103% (inactive) | 120 | -0.405 (inactive) | -6.3e-05 (inactive) | 0.00372 (inactive) | 5.67% (inactive) | 24.8% (inactive) |
| COCCCNC(=O)c1ccc(CS(=O)(=O)c2ccc(OC)cc2)o1 | 696 | -8.1% (inactive) | 5.6% (inactive) | 101 | -54.8% (inactive) | 115 | -0.519 (inactive) | -5.8e-05 (inactive) | 0.00615 (inactive) | 7.18% (inactive) | 13.8% (inactive) |
| COc1ccccc1C(=O)N1CCN(CCc2ccccc2)CC1 | 341 | 3.2% (inactive) | -5.8% (inactive) | 100 | 6% (inactive) | 104 | -0.385 (inactive) | 1.9e-05 (inactive) | 0.00331 (inactive) | 8.51% (inactive) | 0.325% (inactive) |
| COc1ccccc1NC(=O)C1(C)Cc2ccccc2C(=O)O1 (stereo not drawn) | 640 | 12.4% (inactive) | -26.4% (inactive) | 119 | 46.9% (inactive) | 106 | -0.584 (inactive) | -3.4e-05 (inactive) | 0.00673 (inactive) | -6.71% (inactive) | -2.97% (inactive) |
| CN(CC(=O)Nc1sccc1C#N)C1CCCCC1 | 723 | -7.3% (inactive) | -178% (inactive) | 7.1 | -27.2% (inactive) | 125 | -0.42 (inactive) | -1.4e-05 (inactive) | 0.00552 (inactive) | -14.2% (inactive) | 99.3% (active) |
| CC(=O)c1c(OC(=O)c2ccco2)c2ccccc2n1C | 386 | 1% (inactive) | 15.7% (inactive) | 72.8 | -81.6% (inactive) | 101 | -0.367 (inactive) | -1.2e-05 (inactive) | 0.00641 (inactive) | 12% (inactive) | 1.24% (inactive) |
| Cc1cc(C)c(NC(=O)CSc2nc3c(c(=O)n2C)SC(C)C3)c(C)c1 (stereo not drawn) | 700 | 2.9% (inactive) | -5.9% (inactive) | 102 | -22% (inactive) | 120 | -0.565 (inactive) | -3.2e-05 (inactive) | 0.00653 (inactive) | -19.3% (inactive) | -13.4% (inactive) |
| O=C(NCc1ccccc1)C1CCN(S(=O)(=O)N2CCCCCC2)CC1 | 639 | 0% (inactive) | -6.3% (inactive) | 106 | -19.7% (inactive) | 112 | -0.473 (inactive) | 5.6e-05 (inactive) | 0.00906 (inactive) | -9.73% (inactive) | -4.63% (inactive) |
| CC1Cc2nc(SCC(N)=O)n(Cc3ccccc3)c(=O)c2S1 (stereo not drawn) | 633 | -14% (inactive) | 1.8% (inactive) | 90.7 | -15.2% (inactive) | 113 | -0.438 (inactive) | 2.5e-05 (inactive) | 0.00575 (inactive) | -2.11% (inactive) | 36% (inactive) |
| COc1ccc(NC(=O)C23CCC(C)(C(=O)C2)C3(C)C)cc1 (stereo not drawn) | 606 | -7.7% (inactive) | -15.6% (inactive) | 103 | -111% (inactive) | 108 | -0.6 (inactive) | 6.7e-07 (inactive) | 0.00539 (inactive) | 12.6% (inactive) | 17.8% (inactive) |
| COc1ccc(CC(=O)Nc2ccc(OC)c(NC(=O)c3ccco3)c2)cc1 | 580 | 22% (active) | 4% (inactive) | 99.6 | -70.8% (inactive) | 146 | -0.417 (inactive) | 9.4e-05 (inactive) | 0.00901 (inactive) | -27.5% (inactive) | -49.2% (inactive) |
| CC1=C(C)C(=O)NC(Nc2nc(C)c3cc(C)cc(C)c3n2)N1 (stereo not drawn) | 540 | -14.3% (inactive) | -9.7% (inactive) | 103 | 5.2% (inactive) | 115 | -0.285 (inactive) | -2.3e-05 (inactive) | 0.00676 (inactive) | 7.09% (inactive) | -49.5% (inactive) |
| COc1ccc(-c2cc(N3CCCC3)n3ncnc3n2)cc1 | 640 | 11.9% (inactive) | 7.3% (inactive) | 118 | -3.2% (inactive) | 102 | -0.473 (inactive) | -2.2e-05 (inactive) | 0.00575 (inactive) | -11.3% (inactive) | -11.7% (inactive) |
| Cc1ccc(N(C(=O)c2ccncc2)C2C=CS(=O)(=O)C2)cc1 (stereo not drawn) | 816 | -4% (inactive) | -5.8% (inactive) | 114 | -56.8% (inactive) | 117 | -0.612 (inactive) | -2.8e-05 (inactive) | 0.00723 (inactive) | -4.78% (inactive) | 24.5% (inactive) |
| CC(C)NC(=O)Nc1cccs1 | 708 | 3% (inactive) | 21.6% (inactive) | 104 | -84.5% (inactive) | 105 | -0.507 (inactive) | -5.6e-05 (inactive) | 0.00565 (inactive) | 11.4% (inactive) | 4.68% (inactive) |
| Cc1c(Cl)cccc1NC(=O)CCN1CCCCC1 | 329 | -1.3% (inactive) | -7.5% (inactive) | 112 | -67.3% (inactive) | 133 | -0.514 (inactive) | 3e-05 (inactive) | 0.00469 (inactive) | 17.5% (inactive) | 20% (inactive) |
| O=C(c1ccc(CNc2c(N3CCCC3)c(=O)c2=O)cc1)N1CCc2ccccc2C1 | 535 | 2.3% (inactive) | -13.5% (inactive) | 100 | -18.6% (inactive) | 108 | -0.614 (inactive) | 2.4e-05 (inactive) | 0.00541 (inactive) | -7.92% (inactive) | 4.25% (inactive) |
| O=C(CN1CCN(c2nc(-c3ccccc3)cs2)CC1)Nc1ccc2c(c1)OCO2 | 529 | -11.3% (inactive) | -0.3% (inactive) | 106 | -77.7% (inactive) | 146 | -0.518 (inactive) | 1.7e-05 (inactive) | 0.00563 (inactive) | -2.24% (inactive) | -3.31% (inactive) |
| CCC(C)(C(=O)NC1CCCC1)N(Cc1cccs1)C(=O)Cc1cccs1 (stereo not drawn) | 698 | -0.9% (inactive) | 21% (inactive) | 127 | -7.8% (inactive) | 112 | -0.473 (inactive) | -0.000168 (inactive) | 0.00631 (inactive) | 14.4% (inactive) | 44.6% (inactive) |
| O=C(Nc1ccccc1-c1nc2ccccc2o1)c1ccc2c(c1)OCCO2 | 530 | -7.2% (inactive) | -29.9% (inactive) | 99.2 | 48.6% (inactive) | 87.4 | -0.131 (inactive) | 1.2e-05 (inactive) | 0.0146 (inactive) | 11.3% (inactive) | 13.7% (inactive) |
| O=S(=O)(c1ccc(S(=O)(=O)N(Cc2ccco2)Cc2ccccc2Cl)cc1)N1CCCC1 | 818 | -6.1% (inactive) | -2.8% (inactive) | 108 | -38.1% (inactive) | 126 | -0.587 (inactive) | -3.1e-05 (inactive) | 0.00951 (inactive) | 8.74% (inactive) | 28% (inactive) |
| CCC(=O)c1ccc(OC(=O)c2ccc(Br)o2)cc1 | 354 | 6.8% (inactive) | -19.7% (inactive) | 99.8 | -84.3% (inactive) | 112 | -0.605 (inactive) | -3e-05 (inactive) | 0.00383 (inactive) | 10.9% (inactive) | 9.67% (inactive) |
| O=C1CCN(C(=O)c2ccccc2)C2CCCCC12 (stereo not drawn) | 511 | -8.7% (inactive) | 4.4% (inactive) | 41.3 | 19.1% (inactive) | 81.9 | -0.408 (inactive) | 1.6e-05 (inactive) | 0.00412 (inactive) | -7.18% (inactive) | 15.9% (inactive) |
| Cc1ccc2c(c1)C(N1CCCC1=O)CC(c1ccco1)N2 (stereo not drawn) | 343 | 0% (inactive) | 14.5% (inactive) | 94.2 | -7.7% (inactive) | 106 | -0.407 (inactive) | 3.1e-05 (inactive) | 0.00529 (inactive) | -30.3% (inactive) | 98.9% (active) |
| O=C(NCc1cccs1)C(Cc1ccccc1)n1cccc1 (stereo not drawn) | 602 | -6.3% (inactive) | 6.2% (inactive) | 95.4 | -25.8% (inactive) | 115 | -0.614 (inactive) | -5.2e-05 (inactive) | 0.00634 (inactive) | 1.52% (inactive) | 26.2% (inactive) |
